Our source for the Potency values is PubChem BioAssay (Tox21).

Experiment [1] in a line: Nuclear factor erythroid 2-related factor 2/antioxidant responsive element (Nrf2/ARE) small molecule agonists: qHTS cell viability counter screen in human keratinocytes (AID 1919968; active means well fitted curve in the direction sought with a large enough effect in the repeat runs; an effect the other way counts as inactive or inconclusive; further: nearly all actives have a fitted effect of over 55% in size; further: potency means the concentration at half of the fitted maximal effect). In short, it runs like this:
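After a 5 h attachment period, ARE-reporter keratinocytes were dosed with compounds in DMSO and then cultured 23 h at 37 C. Cell viability came from CellTiter-Fluor signal read after a further 1 h.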
In general terms: qHTS replaces the single test concentration by a dilution series.

Experiment [2] has as its target Gonadotropin-releasing hormone receptor (Homo sapiens) (UniProt P30968). Briefly: Human gonadotropin-releasing hormone receptor (GnRHR) small molecule agonists, calcium flux assay in GnRHR-HEK293 cells (AID 1920063). Further: nearly all actives have a fitted effect of over 35% in size. In short, it runs like this: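 We seeded human GnRHR-expressing HEK293 cells for 18 hours, loaded them with calcium dye for an hour at 37 C, added test compounds, and recorded fluorescence intensity kinetically for three minutes.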

For experiment [3], the target named is KiSS-1 receptor (Homo sapiens) (UniProt Q969F8). Nature of the experiment: Human kisspeptin (KISS1R) small molecule agonists, calcium flux assay in KISS1R-HEK293 cells (AID 1920064; active means well fitted curve in the direction sought with a large enough effect in the repeat runs; an effect the other way counts as inactive or inconclusive). In short, it runs like this:
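Kinetic calcium assay, 1 s sampling over 3 min at Ex/Em 480/540, in HEK293 cells engineered with human KISS1R; compounds delivered in DMSO after 1 h dye loading.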
(In general: A change in cytosolic calcium serves as a functional read-out for many receptors and channels.)

A short description of experiment [4]: G protein-coupled receptor (GPCR) small molecule agonists, calcium flux assay: HEK293 wild type cell line counter screen (AID 1920065). The gist of the method: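 Calcium-sensitive dye, loaded 1 h at 37 C into cells cultured 18 h, reports compound-evoked calcium release as fluorescence (Ex/Em 480/540), measured over 3 min. Agonist mode; 15-point titrations, triplicate.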

Experiment [5] is described as follows: p53 small molecule agonists, cell-based qHTS assay with rat liver microsomes (AID 1963578). In short, it runs like this: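 p53RE-bla cells, 4,000/well, pre-incubated 5 h, then given compounds plus rat liver microsomes (0.5 mg/mL final) and NADPH (0.5 mg/mL final). Incubation 16 h at 37 C; beta-lactamase reporter read by LiveBLAzer fluorescence after 2 h at room temperature.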

The nature of experiment [6]: p53 small molecule agonists, cell-based qHTS assay with human liver microsomes: qHTS cell viability counter screen (AID 1963579). Further: nearly all actives have a fitted effect of over 45% in size. The gist of the method: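 p53RE-bla cells, 4,000/well, dosed 5 hours after plating, with human liver microsomes (0.5 mg/mL final) plus NADPH (0.5 mg/mL final), 16 hours at 37 C. Viability read as CellTiter-Glo luminescence after 30 min at room temperature.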

A short description of experiment [7]: p53 small molecule agonists, cell-based qHTS assay with rat liver microsomes: qHTS cell viability counter screen (AID 1963580). Further: nearly all actives have a fitted effect of over 45% in size. The gist of the method: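 p53RE-bla HCT-116 cells were exposed 16 h at 37 C to compounds with rat liver microsomes (0.5 mg/mL) and NADPH (0.5 mg/mL). Viability was measured in the same wells as ATP content by CellTiter-Glo luminescence.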

A short description of experiment [8]: p53 small molecule agonists, cell-based qHTS assay: qHTS cell viability counter screen (AID 1963581). Further: nearly all actives have a fitted effect of over 45% in size. The gist of the method: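 Following 5 h attachment, HCT-116 p53RE-bla cells took up compound for 16 h at 37 C; the reporter was read with B/G FRET substrate (2 h RT), and viability then via CellTiter-Glo ATP luminescence.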
Experiment [9] can be described thus: p53 small molecule agonists, cell-based qHTS assay (AID 1963582; active means well fitted activation curve with a large enough effect in the signal ratio in the repeat runs, not every such curve was filed as active; the % refers to the signal ratio). In short, it runs like this:
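In this cell-based concentration-response screen, a p53 response element drives beta-lactamase; cells received DMSO-borne compounds after 5 h culture and were incubated a further 16 h before FRET substrate development.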

Experiment [10] has as its target D(2) dopamine receptor (Homo sapiens) (UniProt P14416). Briefly: Dopamine D2 receptor (DRD2) small molecule antagonists, cell-based qHTS assay (AID 1963595; active means well fitted inhibition curve with a large enough effect in the signal ratio in the repeat runs, with a control signal flat; the % refers to the signal ratio). In short, it runs like this: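 Stable D2 receptor HEK293 line, 24 h after seeding. Compound preincubated 10 min, then quinpirole (12 nM) with forskolin analogue NKH477 (200 nM), 30 min, room temperature. Detection by time-resolved FRET of cAMP.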

The target of experiment [11] is 5-hydroxytryptamine receptor 2A (Homo sapiens) (UniProt P28223). Briefly: 5-hydroxytryptamine receptor 2A (HTR2A) small molecule antagonists, cell-based qHTS assay (AID 1963586). Further: nearly all actives have a fitted effect of over 45% in size. The gist of the method:
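Antagonist-mode intracellular calcium assay: DOI (4 nM) added after 5 min compound pre-incubation at room temperature to dye-loaded HTR2A-CHO cells. Fluorescence followed for 3 min, sampled every second.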

For experiment [12] the target is unchanged. Briefly: 5-hydroxytryptamine receptor 2A (HTR2A) small molecule agonists, cell-based qHTS assay (AID 1963587). Further: nearly all actives have a fitted effect of over 30% in size. In short, it runs like this: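 CHO cells stably expressing human HTR2A, plated 18 h, loaded with calcium dye 1 h at 37 C. Agonist mode: compounds added and intracellular calcium fluorescence recorded kinetically for 2 min at 1 sec intervals.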

Experiment [13] deals with Muscarinic acetylcholine receptor M1 (Homo sapiens) (UniProt P11229). Nature of the experiment: Cholinergic receptor muscarinic 1 (CHRM1) small molecule antagonists, cell-based qHTS assay (AID 1963588). Further: nearly all actives have a fitted effect of over 40% in size. Further: potency means the concentration at half of the fitted maximal effect. In short, it runs like this:
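CHRM1-CHO calcium-flux assay, antagonist mode. Cells were seeded 18 h, dye-loaded 1 h at 37 C and given compound for 5 min at RT, then acetylcholine was added at 50nM. FDSS fluorescence was read 3 min; 15 concentrations, three runs.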

Experiment [14] shares this target. Briefly: Cholinergic receptor muscarinic 1 (CHRM1) small molecule agonists, cell-based qHTS assay (AID 1963589). Further: nearly all actives have a fitted effect of over 35% in size. In short, it runs like this: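 Measures agonist-induced intracellular calcium rise. Stable human CHRM1 CHO line, 1 h dye load at 37 C, compounds from DMSO, kinetic fluorescence read.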
The nature of experiment [15]: cAMP Responsive Elements (CRE) small molecule agonists, cell-based qHTS assay (AID 1963590). The gist of the method: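 A CRE-responsive beta-lactamase reporter in HEK 293T cells was used. Treatment ran 3 h at 37 C; detection used LiveBLAzer B/G FRET substrate for 2 h at room temperature.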
A short description of experiment [16]: cAMP Responsive Elements (CRE) small molecule antagonists, cell-based qHTS assay (AID 1963591; active means well fitted inhibition curve with a large enough effect in the signal ratio in the repeat runs, not every such curve was filed as active; the % refers to the signal ratio). The gist of the method: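 HEK293T cells carrying a CRE-driven beta-lactamase reporter receive compound and NKH477 (0.25 uM final) for 3 h. Fluorescence from LiveBLAzer B/G FRET substrate is read after 2 h at room temperature.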
Experiment [17] concerns the target Beta-2 adrenergic receptor (Homo sapiens) (UniProt P07550). Briefly: Adrenergic beta2 receptor (ADRB2) small molecule antagonists, cell-based qHTS assay (AID 1963592). Further: series mostly up to about 92 µM; nearly all actives have a fitted effect of over 50% in size. The gist of the method:
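Cells (CHO, stable ADRB2 overexpression) incubated 18-20hr at 37C; compounds added from DMSO; agonist mix (1nM isoproterenol, 100uM IBMX, 25uM Ro-20-1724) added; 0.5hr RT; d2-cAMP and anti-cAMP-cryptate added; 1hr RT; 665/615 nm read.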

Experiment [18] has the same target. Briefly: Adrenergic beta2 receptor (ADRB2) small molecule agonists, cell-based qHTS assay (AID 1963593).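 Further: CHO cells stably overexpressing human ADRB2.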 In short, it runs like this: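 CHO cells stably over-expressing ADRB2 were plated overnight at 37C, then dosed with compounds plus a stimulation mix containing 100uM IBMX and 25uM Ro-20-1724 for 0.5hr at room temperature. cAMP was measured by HTRF competition, 1hr.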

Experiment [19] concerns the target D(2) dopamine receptor (Homo sapiens) (UniProt P14416). Briefly: Dopamine D2 receptor (DRD2) small molecule agonists, cell-based qHTS assay (AID 1963594). Further: nearly all actives have a fitted effect of over 35% in size. The gist of the method:
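HEK293 cells stably expressing human DRD2, pre-treated with PDE inhibitor Ro20-1724 (0.1 mM final) and compound 10 min at room temperature, then stimulated with NKH477 (200nM […]) for 30 min. cAMP read by HTRF (665/620 nm).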

A short description of experiment [20]: p53 small molecule agonists, cell-based qHTS assay with human liver microsomes (AID 1963577). Further: potency means the concentration at half of the fitted maximal effect. The gist of the method: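 p53RE-bla cells, 4,000/well, compound added after 5 h, with human liver microsomes 0.5 mg/mL and NADPH 0.5 mg/mL final; 16 h at 37 C, then LiveBLAzer 2 h RT, fluorescence.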

Inconclusive results are not listed. Activity calls are given as the source filed them. Unless noted, the call rests on the fitted dose curve.

Chain of D(2) dopamine receptor (Homo sapiens) (P14416 whole entry, looked up): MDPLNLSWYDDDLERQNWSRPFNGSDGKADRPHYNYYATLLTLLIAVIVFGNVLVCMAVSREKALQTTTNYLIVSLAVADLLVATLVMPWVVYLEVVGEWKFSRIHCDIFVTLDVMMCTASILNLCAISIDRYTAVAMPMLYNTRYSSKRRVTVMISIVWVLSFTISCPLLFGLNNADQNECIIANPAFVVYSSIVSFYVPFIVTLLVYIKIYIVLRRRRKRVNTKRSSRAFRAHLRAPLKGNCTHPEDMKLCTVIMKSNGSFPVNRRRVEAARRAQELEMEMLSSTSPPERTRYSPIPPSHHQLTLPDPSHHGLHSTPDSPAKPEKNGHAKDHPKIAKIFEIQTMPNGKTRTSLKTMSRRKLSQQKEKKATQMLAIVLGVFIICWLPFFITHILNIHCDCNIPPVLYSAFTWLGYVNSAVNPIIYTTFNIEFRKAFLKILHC
Chain of Gonadotropin-releasing hormone receptor (Homo sapiens) (P30968 whole entry, looked up): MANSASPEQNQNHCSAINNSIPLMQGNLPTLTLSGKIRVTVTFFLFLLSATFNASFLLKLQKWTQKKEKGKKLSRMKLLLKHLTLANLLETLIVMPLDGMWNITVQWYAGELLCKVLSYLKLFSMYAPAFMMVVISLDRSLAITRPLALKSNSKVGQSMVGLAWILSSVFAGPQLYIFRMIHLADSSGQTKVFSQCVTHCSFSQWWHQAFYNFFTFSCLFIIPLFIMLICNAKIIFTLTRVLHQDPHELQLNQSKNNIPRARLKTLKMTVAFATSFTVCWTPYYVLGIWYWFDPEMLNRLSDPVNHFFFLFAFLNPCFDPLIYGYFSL
Chain of Muscarinic acetylcholine receptor M1 (Homo sapiens) (P11229 whole entry, looked up): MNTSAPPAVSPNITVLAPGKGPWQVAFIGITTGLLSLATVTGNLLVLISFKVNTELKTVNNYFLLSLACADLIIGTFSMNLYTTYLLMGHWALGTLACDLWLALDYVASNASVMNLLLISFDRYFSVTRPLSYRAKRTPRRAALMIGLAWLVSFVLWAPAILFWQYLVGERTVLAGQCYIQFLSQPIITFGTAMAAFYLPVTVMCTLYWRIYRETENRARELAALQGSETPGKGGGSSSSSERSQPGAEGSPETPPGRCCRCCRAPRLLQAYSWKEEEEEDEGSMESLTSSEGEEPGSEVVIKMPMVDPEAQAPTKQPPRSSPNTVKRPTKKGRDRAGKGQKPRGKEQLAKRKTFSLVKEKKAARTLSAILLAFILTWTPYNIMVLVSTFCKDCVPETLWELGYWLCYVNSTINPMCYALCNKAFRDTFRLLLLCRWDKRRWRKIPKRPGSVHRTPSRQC
Chain of 5-hydroxytryptamine receptor 2A (Homo sapiens) (P28223 whole entry, looked up): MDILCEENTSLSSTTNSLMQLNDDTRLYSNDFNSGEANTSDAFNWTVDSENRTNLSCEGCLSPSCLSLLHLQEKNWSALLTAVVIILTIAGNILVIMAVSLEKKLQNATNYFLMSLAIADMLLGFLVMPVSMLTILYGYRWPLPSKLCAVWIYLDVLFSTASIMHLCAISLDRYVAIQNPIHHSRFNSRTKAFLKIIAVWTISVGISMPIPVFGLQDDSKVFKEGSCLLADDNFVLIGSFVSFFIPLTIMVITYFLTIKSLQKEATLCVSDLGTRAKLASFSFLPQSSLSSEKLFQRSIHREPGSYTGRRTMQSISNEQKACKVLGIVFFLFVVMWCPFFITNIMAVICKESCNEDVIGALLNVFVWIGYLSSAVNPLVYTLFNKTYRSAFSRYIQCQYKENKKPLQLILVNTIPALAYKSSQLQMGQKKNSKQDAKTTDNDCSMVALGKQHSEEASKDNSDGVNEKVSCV
Chain of KiSS-1 receptor (Homo sapiens) (Q969F8 whole entry, looked up): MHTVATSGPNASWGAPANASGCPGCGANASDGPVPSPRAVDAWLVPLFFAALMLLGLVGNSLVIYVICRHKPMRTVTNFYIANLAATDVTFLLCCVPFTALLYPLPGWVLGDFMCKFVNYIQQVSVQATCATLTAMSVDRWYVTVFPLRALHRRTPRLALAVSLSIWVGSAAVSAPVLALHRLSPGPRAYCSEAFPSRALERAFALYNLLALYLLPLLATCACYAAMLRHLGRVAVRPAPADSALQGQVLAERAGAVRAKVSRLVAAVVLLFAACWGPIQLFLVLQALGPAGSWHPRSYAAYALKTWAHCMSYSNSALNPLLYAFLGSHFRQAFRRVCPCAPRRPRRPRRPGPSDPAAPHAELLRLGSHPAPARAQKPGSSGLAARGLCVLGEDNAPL
Chain of Beta-2 adrenergic receptor (Homo sapiens) (P07550 whole entry, looked up): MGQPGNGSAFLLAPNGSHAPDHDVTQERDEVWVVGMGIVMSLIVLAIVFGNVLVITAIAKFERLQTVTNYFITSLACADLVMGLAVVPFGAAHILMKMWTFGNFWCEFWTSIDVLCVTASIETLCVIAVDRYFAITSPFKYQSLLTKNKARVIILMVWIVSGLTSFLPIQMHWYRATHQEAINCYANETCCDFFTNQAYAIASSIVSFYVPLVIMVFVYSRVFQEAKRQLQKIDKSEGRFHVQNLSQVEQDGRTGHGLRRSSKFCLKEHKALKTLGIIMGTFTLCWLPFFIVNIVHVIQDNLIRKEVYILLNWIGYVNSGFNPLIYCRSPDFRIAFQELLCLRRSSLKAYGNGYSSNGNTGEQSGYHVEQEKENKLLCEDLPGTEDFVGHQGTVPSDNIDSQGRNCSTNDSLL

As to `C[C@]12Cc3cn[nH]c3C[C@@H]1CC[C@@H]1[C@@H]2CC[C@@]2(C)[C@H]1CC[C@]2(C)O`, in experiment [1], the Potency is 29.8 µM (active). The Potency entry in experiment [2], in experiment [3], in experiment [4], in experiment [5], in experiment [6] and in experiment [7] was “inactive” each time. The Potency entry in experiment [8], in [9] and in [10] was “inactive” in each case.

As to `COP(=S)(OC)Oc1cc(Cl)c(I)cc1Cl`, the Potency entry in experiment [1], in [2], in experiment [3], in [4], in experiment [6] and in experiment [7] was “inactive” each time. Further, the Potency result in experiment [8], in [11], in experiment [12], in experiment [13], in experiment [14] and in experiment [15] was “inactive” in each case. Moreover, the Potency entry in experiment [16], in experiment [17], in experiment [18] and in experiment [19] was “inactive” in each case.

Regarding `Nc1ccc(Cl)cc1C(=O)c1ccccc1F`, the Potency result in experiment [1], in experiment [2], in experiment [3], in experiment [4], in experiment [5] and in experiment [7] was “inactive” each time. Further, the Potency result in experiment [12], in experiment [13], in experiment [14], in experiment [15], in experiment [17] and in experiment [18] was “inactive” throughout. The Potency entry in [19] and in [10] was “inactive” throughout.

As for `C[C@H]1[C@@H]2Cc3ccc(O)cc3[C@@]1(C)CCN2C`, the Potency result in experiment [1], in experiment [2], in experiment [3], in [4], in experiment [20] and in experiment [5] was “inactive” in each case. For the same compound, the Potency entry in experiment [8], in experiment [9], in experiment [11], in [12], in experiment [13] and in experiment [14] was “inactive” throughout. Besides, the Potency entry in experiment [15], in experiment [16], in experiment [17], in experiment [18], in experiment [19] and in experiment [10] was “inactive” in each case.

For the compound `CCOP(=S)(OCC)SCS(=O)(=O)C(C)(C)C`, the Potency entry in experiment [1], in [2], in experiment [3], in experiment [4], in [6] and in [8] was “inactive” throughout. In addition, the Potency entry in experiment [9], in [11], in experiment [12], in experiment [13], in [14] and in [15] was “inactive” each time. Further, the Potency entry in experiment [16], in experiment [19] and in [10] was “inactive” each time. In addition, in experiment [20], the Potency was 1.82 µM (active).

Consider `O=C(O)c1ccccc1C(=O)Nc1cccc2ccccc12`, for which the Potency result in [1], in experiment [2], in [3], in experiment [4], in experiment [5] and in [6] was “inactive” each time. Moreover, the Potency result in experiment [7], in experiment [8], in experiment [9], in [12], in [13] and in [14] was “inactive” in each case. Moreover, the Potency result in [15], in experiment [16], in experiment [17], in experiment [19] and in [10] was “inactive” each time.

Turning to `O=C(Nc1ccccc1)N(Cc1ccc(Cl)cc1)C1CCCC1`, the Potency result in [1], in experiment [2], in experiment [3], in [4], in [20] and in [6] was “inactive” in each case. In addition, the Potency entry in experiment [7], in experiment [8], in experiment [11], in experiment [12], in experiment [14] and in [17] was “inactive” each time. Moreover, the Potency result in experiment [18] and in experiment [19] was “inactive” throughout. Besides, the Potency in experiment [13] was 37.5 µM (active).
